Results reported in PubChem BioAssay AID2283097 (EPA ToxCast).
Records with an inconclusive call do not appear. Activity calls are given as the source filed them. Rule for the calls: active = hit-call score of the fitted dose curve at least 0.9, where 1 is the maximum; inconclusive = response in the unintended direction; inactive = score below 0.9.

What follows are compounds tested against human CYP1B1, CYP1B1 (gene 1545) (UniProt Q16678) (assay: NVS_ADME_hCYP1B1: NovaScreen (NVS) CYP450-related Enzyme Activity (ADME) Assay for human CYP1B1).
Sequence of human CYP1B1, CYP1B1 (gene 1545) (Q16678 whole entry, looked up): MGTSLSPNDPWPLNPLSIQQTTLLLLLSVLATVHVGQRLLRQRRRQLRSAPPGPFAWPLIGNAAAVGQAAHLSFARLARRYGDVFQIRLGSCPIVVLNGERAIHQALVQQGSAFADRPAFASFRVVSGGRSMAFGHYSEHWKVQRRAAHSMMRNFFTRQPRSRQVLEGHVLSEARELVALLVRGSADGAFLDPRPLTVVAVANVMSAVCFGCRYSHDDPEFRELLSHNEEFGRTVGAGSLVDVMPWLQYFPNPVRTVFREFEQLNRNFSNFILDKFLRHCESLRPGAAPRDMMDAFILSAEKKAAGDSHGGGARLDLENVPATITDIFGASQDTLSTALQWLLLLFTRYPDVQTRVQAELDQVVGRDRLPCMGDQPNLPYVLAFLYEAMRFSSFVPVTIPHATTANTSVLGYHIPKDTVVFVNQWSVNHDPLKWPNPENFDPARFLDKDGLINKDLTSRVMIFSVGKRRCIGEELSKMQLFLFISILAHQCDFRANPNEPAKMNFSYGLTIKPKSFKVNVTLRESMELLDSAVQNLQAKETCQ
Description: NVS_ADME_hCYP1B1 is a biochemical, single-readout assay that uses extracted gene-proteins in a cell-free assay. Measurements were taken 1 hour after chemical dosing in a 96-well plate.NVS_ADME_hCYP1B1 is one of one assay component(s) measured or calculated from the NVS_ADME_hCYP1B1 assay. It is designed to make measurements of enzyme activity, a form of enzyme reporter, as detected with fluorescence intensity signals by Fluorescence technology.Data from the assay component NVS_ADME_hCYP1B1 was analyzed into 1 assay endpoint. This assay endpoint, NVS_ADME_hCYP1B1, was analyzed in the positive analysis fitting direction relative to Acetonitrile as the negative control and baseline of activity. Using a type of enzyme reporter, loss-of-signal activity can be used to understand changes in the enzymatic activity as they relate to the gene CYP1B1. Furthermore, this assay endpoint can be referred to as a primary readout, because this assay has produced multiple assay endpoints where this one serves a enzymatic activity function. To generalize the intended target to other relatable targets, this assay endpoint is annotated to the cyp intended target family, where the subfamily is xenobiotic metabolism.
Binding assays used specific radioligands (tritiated, iodinated) with non-radioactive competitive displacement ligands in agonist or antagonist protocols (as indicated) and various reference compounds and inhibitors to titrate specific binding to receptors and transporters. Most enzyme assays (CYPs, kinases, phosphatases, proteases, HDACs) used recombinant protein and specific substrates (fluorescence mostly, some colorimetric and radioactive) and inhibitors, followed by a biochemical separation of substrate and product. All assays for the biochemical HTS were initially run in duplicate at a single concentration (10 uM for CYP450 assays and 25 uM for all others). Assay-chemical combinations meeting a pre-defined threshold (e.g., 30% inhibition and other criteria defined below) were then run in singleton concentration-response format with maximum concentration of 20 uM for CYPs and 50 uM for all others. Each assay was run with positive and negative controls, and concurrent controls on every plate. The follow-up (secondary) screen tested active chemical-pairs in concentration series, as well as a few additional assays not tested in the primary screen, some selected negative inactives, and several cases re-run in the concentration series for confirmatory purposes.

Compound | outcome | AC50
CCCN(CCOc1c(Cl)cc(Cl)cc1Cl)C(=O)n1ccnc1 | inactive | –
Cc1ccn2nc(S(=O)(=O)Nc3c(F)cccc3F)nc2n1 | inactive | –
Cc1ccc(-c2c(Cl)nc(C#N)n2S(=O)(=O)N(C)C)cc1 | inactive | –
COP(=S)(OC)SCn1nnc2ccccc2c1=O | – | 498 nM (active)
